Assay results published in the supplement of paper PMC6522484.
± gives the standard deviation of the averaged measurements.

These compounds were tested on SW480 (assay: TCF/Wnt firefly luciferase reporter signal relative to plate median (fraction of plate median); higher = higher Wnt reporter signal). Settings: 5 µM; treatment time 24 h; reporter: 7TFP.
Outline: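 Library compounds were added at a final concentration of 5 µM for 24 h to colorectal cancer cells stably transduced with a lentiviral TCF/Wnt firefly luciferase reporter. Reported values are firefly luciferase or CellTiterGlo luminescence, normalised per well to the plate median. Each value averages two independent replicates.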

| Compound | TCF/Wnt firefly luciferase reporter signal |
| --- | --- |
| Cc1c(NC(C)C)c(=O)n(-c2ccccc2)n1C | 0.942 ± 0.0014 |
| C=CCCCCCCCCCCCC(O)CC(O)CO (stereo not given) | 1.03 ± 0.042 |
| Cc1onc(-c2c(Cl)cccc2Cl)c1C(=O)N[C@@H]1C(=O)N2[C@@H]1SC(C)(C)[C@@H]2C(=O)O | 1.15 ± 0.16 |
| Cc1nnc(NS(=O)(=O)c2ccc(N)cc2)s1 | 0.981 ± 0.056 |
| CC(=O)Oc1ccc(O)cc1 | 1.035 ± 0.0071 |
| CCC(C)C(N)=O (stereo not given) [2-Methylbutyramide] | 1.045 ± 0.0071 |
| Cc1ccc(=O)n(-c2ccccc2)c1 | 1.08 ± 0.14 |
| COc1c2occc2c(OC)c2c(=O)cc(C)oc12 | 1.12 ± 0.042 |
| CC1CCc2cc(F)cc3c(=O)c(C(=O)O)cn1c23 (stereo not given) | 1.07 ± 0.014 |
| CCCCCCNC(=O)n1cc(F)c(=O)[nH]c1=O | 1.08 ± 0.078 |
| NCCS | 1.16 ± 0.092 |
| O=C(/C=C/c1ccc(O)cc1)c1ccc(O)cc1O | 0.862 ± 0.076 |
| COC(=O)C[C@H]1C(C)(C)C2(O)OC34CC2C(=O)[C@]1(C)C3CC[C@]1(C)C4=CC(=O)O[C@H]1c1ccoc1 (stereo partly drawn) [8beta-HYDROXYCARAPIN, 3,8-HEMIACETAL] | 0.816 ± 0.019 |
| CC(CCC(=O)O)C1CCC2C3CCC4CC(O)CCC4(C)C3C=CC12C (stereo not given) | 0.964 ± 0.02 |
| CCN(CC)CCNc1ccc(CO)c2sc3ccccc3c(=O)c12 | 0.988 ± 0.1 |
| N#Cc1ccc2c(c1)N(CCCN1CCC(O)CC1)c1ccccc1S2 | 1.05 ± 0.071 |
| C[n+]1cc2c3c(ccc2c2ccc4cc5c(cc4c21)OCO5)OCO3 | 0.981 ± 0.011 |
| CN1CCN(C(c2ccccc2)c2ccccc2)CC1 | 1.01 ± 0.12 |
| CC(C)c1c(O)ccc2c1CC[C@H]1[C@@](C)(CO)CCC[C@]21C | 1.04 ± 0.021 |
| C=CCSCC1Nc2cc(Cl)c(S(N)(=O)=O)cc2S(=O)(=O)N1 (stereo not given) | 1.02 ± 0.028 |

| Compound | TCF/Wnt firefly luciferase reporter signal |
| --- | --- |
| Cc1cc(O)c(C)c(O)c1C(=O)O | 0.949 ± 0.23 |
| C[C@@H]1C(=O)O[C@H]2C[C@@]34[C@H]5C[C@@H](C(C)(C)C)[C@]36[C@@H](OC(=O)[C@@H]6O)O[C@@]4(C(=O)O5)[C@]21O | 1.03 ± 0.11 |
| COC(=O)[C@@H]1[C@H]2C[C@H]3c4[nH]c5ccccc5c4CCN3C[C@@H]2CC[C@@H]1O | 0.9165 ± 0.0021 |
| CC(=O)O[C@@H]1C=C[C@]2(C)C(C[C@@H](OC(C)=O)[C@]3(C)C4=CC(=O)O[C@H](c5ccoc5)[C@@]4(C)CCC23)C1(C)C (stereo not given in full) | 1.12 ± 0.078 |
| CC(C)CCC[C@@H](C)C1CC[C@H]2[C@@H]3CCC4CC(=O)CC[C@]4(C)[C@H]3CC[C@]12C (stereo not given in full) | 0.97 ± 0.071 |
| CC(=O)Nc1ccc(OC(=O)c2ccccc2O)cc1 | 0.891 ± 0.043 |
| C=C(C)[C@@H]1C[C@H]2O[C@](O)(C/C(C)=C\C(=O)/C=C(/C)C[C@@H]3OC(=O)[C@]24O[C@@H]34)[C@H]1O [bipinnatolide F] | 0.994 ± 0.023 |
| CC12CC3CC(C)(C1)CC(N)(C3)C2 | 1.04 ± 0.064 |
| COc1ccc(-c2oc3cc(OC)c(OC)c(OC)c3c(=O)c2OC)cc1OC | 1.06 ± 0.17 |
| CCC1(C)OC(=O)N(C)C1=O (stereo not given) | 0.956 ± 0.076 |
| CCOC(=O)C(C)(C)Oc1ccc(Cl)cc1 | 1.04 ± 0.035 |
| Cc1cc(O)c2c(c1)C(=O)c1cccc(O)c1C2=O | 0.934 ± 0.042 |
| NC(C(=O)O)C(O)C(=O)O (stereo not drawn) [d,l-threo-3-HYDROXYASPARTIC ACID] | 1.15 ± 0.064 |
| COc1ccc2c(c1)OC/C(=C\c1ccc(OC)c(O)c1)C2=O | 0.98 ± 0.086 |
| Cn1c(=O)[nH]c2ncn(C)c2c1=O | 1.02 ± 0.072 |
| CN(C)C(=O)Nc1ccc(Cl)c(Cl)c1 | 1.15 ± 0.078 |
| CN[C@@H]1[C@@H](O[C@H]2O[C@H](CO)[C@@H](N)[C@H](O)[C@H]2O)OC2C[C@@H](N)[C@@H](O[C@H]3[C@H](O)[C@@H](O)[C@H](N)C[C@@H]3N)OC2[C@@H]1O (stereo not given in full) | 0.88 ± 0.11 |
| Cc1ccnc(NS(=O)(=O)c2ccc(N)cc2)n1 | 0.929 ± 0.1 |
| C[C@]12C=CC(=O)C=C1CC[C@@H]1[C@@H]2[C@@H](O)C[C@@]2(C)[C@H]1CC[C@]2(O)C(=O)COC(=O)CCC(=O)O | 0.969 ± 0.072 |
| COc1cc(OC)c2ccc(=O)oc2c1 | 1.01 ± 0.071 |
